Assay outcomes: PubChem, several laboratories
ANO1 block – inhibitors of mouse TMEM16A calcium-activated chloride channel | Q8BHY3 | HEK293 TMEM16A/YFP iodide influx fluorescence, ionomycin | normalized B-score (activity score, 25-100; higher = stronger inhibition) at 10 µM | 1.2% of 310,000 active | AID 588511;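 active means ratio plate-corrected score three or more library SD toward inhibition, starting fluorescence score within five deviations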;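 further: score derived from kinetic fluorescence span divided by baseline fluorescence per well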
Target sequence (Q8BHY3 whole entry, looked up): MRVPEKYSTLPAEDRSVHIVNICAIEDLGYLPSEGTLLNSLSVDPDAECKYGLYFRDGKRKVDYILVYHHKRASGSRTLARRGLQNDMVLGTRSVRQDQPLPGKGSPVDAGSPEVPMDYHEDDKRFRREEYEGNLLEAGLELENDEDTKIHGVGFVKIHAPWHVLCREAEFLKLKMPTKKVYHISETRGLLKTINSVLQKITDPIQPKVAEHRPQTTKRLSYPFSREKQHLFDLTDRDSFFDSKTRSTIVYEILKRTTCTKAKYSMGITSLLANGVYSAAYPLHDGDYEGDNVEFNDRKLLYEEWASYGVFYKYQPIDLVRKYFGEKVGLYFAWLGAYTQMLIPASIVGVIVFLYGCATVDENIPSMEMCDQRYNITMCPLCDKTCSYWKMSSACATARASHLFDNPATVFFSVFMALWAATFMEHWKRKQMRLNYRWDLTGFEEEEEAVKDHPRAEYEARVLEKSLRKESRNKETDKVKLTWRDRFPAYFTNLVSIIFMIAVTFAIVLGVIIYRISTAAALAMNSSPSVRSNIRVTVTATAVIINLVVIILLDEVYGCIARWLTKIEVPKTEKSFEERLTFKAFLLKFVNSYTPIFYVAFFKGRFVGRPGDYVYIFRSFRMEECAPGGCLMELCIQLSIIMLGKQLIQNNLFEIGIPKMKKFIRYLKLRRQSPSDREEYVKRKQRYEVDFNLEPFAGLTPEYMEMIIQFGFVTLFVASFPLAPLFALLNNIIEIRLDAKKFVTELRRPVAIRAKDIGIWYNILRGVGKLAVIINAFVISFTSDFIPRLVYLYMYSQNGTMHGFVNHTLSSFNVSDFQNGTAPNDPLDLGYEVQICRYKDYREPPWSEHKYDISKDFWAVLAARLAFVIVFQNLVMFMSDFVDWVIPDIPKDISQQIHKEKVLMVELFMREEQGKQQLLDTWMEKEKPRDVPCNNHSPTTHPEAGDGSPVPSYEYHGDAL
MEKK2 mut-MEK5 – signal of MEK5 binding to mutant human MEKK2 PB1 domain; bead flow cytometry, Alexa488-MEK5 binding to MEKK2 mutant; percent response, % at 10 µM; 0.35% of 290,000 active; in the data active means percent response above about 24%, passing the limit was not always enough
MEKK3 PB1 HTS – modulators (inhibitors or enhancers) of MEK5 binding to human MEKK3 PB1 domain | binding response (% of control), % at 10 µM | 1.4% of 290,000 active | Q99759 | bead-based flow cytometry, Alexa488-MEK5 binding to MEKK3; actives lie on both sides; 0 = blocked by unlabeled MEK5, 100 = vehicle | AID 1529;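 active means binding response more than 3 SD above or below the average of its plate-row segment, actives on both sides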;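 further: Alexa488 bead fluorescence after subtracting the streptavidin-only scavenger bead signal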
TMEM16A act – activators or potentiators of mouse TMEM16A chloride channel | 0.3% of 340,000 active | B-score at 10 µM | HEK293 TMEM16A/YFP-H148Q/I152L, iodide quench fluorescence; hits give low values | AID 623877 | Q8BHY3;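 active means fluorescence-ratio B-score plate-corrected deviation score at least 3 library SD below zero, with starting fluorescence score within 5 deviations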;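 further: channel opened by trigger with iodide after compound preincubation; score built on the fluorescence ratio of max minus min over baseline; more negative score means more quench and so TMEM16A activation or potentiation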
NTR1 ag – activates human neurotensin receptor 1 | P30989 | NTR1-U2OS beta-arrestin-GFP spot imaging, agonist mode | activation, % at 20 µM | 0.17% of 330,000 active | AID 493036;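 active means activation at or above 40% of the spot to cytoplasm intensity ratio, with at least 20 cells analyzed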;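 further: 0% = DMSO without peptide and 100% = 100 nM NTR1 peptide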
MEKK2wt PB1 HTS – raises or lowers MEK5 binding to wildtype human MEKK2 PB1 domain | Q9Y2U5 | binding response (% of control), % at 10 µM | bead flow cytometry, Alexa488-MEK5 binding to MEKK2 WT; actives lie on both sides | AID 1531 | 1.1% of 290,000 active; in the data active means binding response below about 67% or above about 130%
MEKK2wt confirm – raises or lowers MEK5 binding to wildtype human MEKK2, retest | shares compounds with MEKK3 PB1 HTS | bead flow cytometry, Alexa488-MEK5 binding to MEKK2 WT; actives lie on both sides | binding response (% of control), % at 10 µM | 2.4% of 5,900 active | AID 1892; in the data active means binding response below about 16% or above about 210%; inactive means in between
MEKK2mut confirm – signal of MEK5 binding to mutant human MEKK2, retest. 2% of 5,900 active. bead flow cytometry, Alexa488-MEK5 binding to MEKK2 mutant. percent response, % at 10 µM. shares compounds with MEKK3 PB1 HTS; in the data active means percent response mostly above about 71%, no sharp cut-off; inactive means mostly below about 38%;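 further: higher means compound restores mutant binding toward wildtype level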
MEKK3-MEK5 inh – MEKK3-MEK5 PB1 inhibition, single concentration confirmation | shares compounds with MEKK3 PB1 HTS | bead flow cytometry, Alexa488-MEK5 binding to MEKK3; hits give low values | binding response (% of control), % at 10 µM | 1.8% of 5,900 active | AID 1894;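 active means binding response below 72% of control, or above a set upper limit, though filed actives all read lower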;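 further: 100% = DMSO only wells and 0% = binding blocked by excess unlabeled MEK5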
Numbers without * were called inactive; i = inactive; . = no result given; [ ] = dose if it differs, or a comment. Shown are actives, neighbours in structure and some others; about 3.4% of the full set was active somewhere.

SMILES	ANO1 block	MEKK2 mut-MEK5	MEKK3 PB1 HTS	TMEM16A act	NTR1 ag	MEKK2wt PB1 HTS	MEKK2wt confirm	MEKK2mut confirm	MEKK3-MEK5 inh
O=C(Nc1ccc(OCC(F)(F)C(F)F)c(C(F)(F)F)c1)c1ccccc1	i	5	105	i	7	114	.	.	.
O=C(NCc1ccc2c(c1)OCO2)C(=O)NCC(c1ccco1)N1CCN(c2ccccc2)CC1 (centres undefined)	i	15	136*	i	1	119	97	-10	101
COc1ccccc1-n1cnnc1SC(C)C(=O)Nc1ccc(NC(C)=O)cc1 (centres undefined)	i	-5	96	i	3	56*[inhibitor]	95	-5	97
NC(=O)CC(NC(=O)c1ccccc1)c1ccc(N2CCC(Br)CC2)c([N+](=O)[O-])c1 (centres undefined)	i	-2	77*[inhibitor]	i	-2	97	91	-14	91
COC(=O)C(Cc1ccc(O)cc1)NC(=O)CCc1nc2ccccc2s1 (centres undefined)	i	-3	99	i	-1	98	.	.	.
N=c1n(CCN2CCOCC2)c2ccccc2n1CC(=O)c1cccc([N+](=O)[O-])c1	i	-19	12*[inhibitor]	i	1	22*[inhibitor]	109	9	107
C=CCc1c(OC(C)=O)c2ccccc2n(C)c1=O	i	0	147*	i	4	104	106	3	106
O=C(C(Cc1ccccc1)n1cccc1)N1CCN(c2cccc(Cl)c2)CC1 (centres undefined)	i	-2	100	i	3	101	.	.	.
Cc1ccc(S(=O)(=O)N2C=CC(C(F)(F)F)=NCC2)cc1	i	-21	1.0*[inhibitor]	i	-1	1.0*[inhibitor]	97	-6	97
CC(Sc1nc(N)cc(=O)[nH]1)C(=O)Nc1nc2c(s1)CCCC2 (centres undefined)	i	0	103	i	0	94	.	.	.
CCOc1ccc(CC(=NCCc2ccccc2)C2=C(O)CC(C)(C)CC2=O)cc1OCC	i	1	146*	i	-1	112	77	-13	79
O=C(Nc1nccs1)C1CC(=O)N(c2ccc(Cl)cc2)C1 (centres undefined)	i	3	103	i	0	102	.	.	.
CCc1cc2cc(C(=O)N3CCN(Cc4ccccc4)CC3)sc2s1	i	-13	77*[inhibitor]	i	8	91	89	-11	85
COCCCn1c(SCc2ccccc2)nc2cc(OC)c(OC)cc2c1=N	i	-2	99	i	19	110	.	.	.
COc1ccc(NC(=O)C2CCCN(CCCc3ccccc3)C2)cc1OCC(C)C (centres undefined)	i	19	110	i	8	139*	109	3	98
O=C(CSc1nccn1-c1ccccc1)NO	i	51*	33*[inhibitor]	i	-2	70	105	1	98
CCN(CC)S(=O)(=O)c1ccc(NC(=O)c2ccccn2)cc1	i	0	97	i	-1	98	.	.	.
Cc1cc(Cl)c2oc(C(=O)N3CCN(c4ccncc4)CC3)c(C)c2c1	i	25*	106	i	4	147*	153	30	111
COc1cc(OC)cc(C(=O)N(Cc2ccco2)c2c(N)n(Cc3ccccc3)c(=O)[nH]c2=O)c1	.	.	.	i	.	.	.	.	.
Cc1ccc(C2(CCNCc3ccc(N(C)C)cc3)CCOC(C(C)C)C2)cc1 (centres undefined)	i	17	111	i	19	149*	125	6	105
Cc1c(NC(=O)c2ccc3c(c2)OCO3)cccc1-c1nc2ccccc2o1	i	4	131*	i	-1	113	108	13	111
Cc1ccc(/C=N/n2nnnc2N)cc1[N+](=O)[O-]	i	10	128*	i	0	126	103	0	103
C[C@@H](NC(=O)[C@@H]1Cc2ccccc2CN1)C(=O)Nc1ccc2c(c1)OCO2	i	1	100	i	0	101	.	.	.
